# Test results from PubChem BioAssay (NCATS).
# Records with an inconclusive call do not appear. Values without a mark were called inactive. Activity calls are given as the source filed them. Calls follow the shape of the dose curve; as a rule, active = well fitted activation curve with a large enough effect; inconclusive = small, poorly fitted or top-dose-only effect; inactive = flat fitted curve, though single readings scatter.
# Assay: Validation screen for small molecules that induce DNA re-replication in SW480 colon adenocarcinoma cells (AID 504364); as to activity (re-replication induction): 0% is about no effect
# Conditions: DNA re-replication phenotype (high-content imaging); series mostly up to 46.1 µM; activity (re-replication induction): at the top concentration
# From the text: H Molecular Libraries Probe Production Network [MLPCN]
# NIH Chemical Genomics Center [NCGC]
# Assay Provider: Melvin DePamphilis, NICHD, NIH
# Eukaryotic cells normally restrict genome duplication to once per cell division. When this process is aberrant, DNA re-replication occurs when cells reinitiate DNA replication before the first round of replication is complete. DNA re-replication induces the DNA damage response, arrests cell proliferation, and triggers apoptosis. The cell cycle components cyclin A, Cdt-1, Cdc6 and geminin are critical regulators of this process and their misregulation results in DNA re-replication in normal and cancer cells. To identify compounds that induce re-replication in normal cells, an image-based assay was used to measure DNA content of nuclei, as detected by the fluorescent DNA binding dye, Hoechst. Cell nuclei were imaged by a fluorescence scanning plate imager and compounds that induce DNA re-replication were identified by the increase of nuclei with elevated fluorescence intensity.#
# For screening, 250 cells in 5 uL/well were dispensed into black clear 1536-well plates (Aurora) using a solenoid-based dispenser. Following transfer of 23 nL compound or DMSO vehicle by a pin tool, the plates were incubated 48 hr at 37 C and 5% CO2. After addition of 1 uL/well Hoescht stain, the plates were incubated 40 min at 37 C, 5% CO2 and total intensity of fluorescent objects (nuclei) were enumerated by an Acumen Explorer Ex3 (TTP LabTech) fluorescence scanning plate imager (405 nm excitation, 500-530 nm emission).
# Keywords: NIH Roadmap, MLPCN, MLI, MLSMR, qHTS, NCGC, DNA replication, cancer
# Potency is read from the fitted curve at half-maximal effect.
SMILES,activity (re-replication induction) [%],Potency
COC(=O)c1cc2c(cn1)[nH]c1ccccc12,-0.86,
COc1cc(CCN)ccc1O,1.73,
C[N+]1(C)CCc2cc3c(cc2C1C1OC(=O)c2c1ccc1c2OCO1)OCO3 (configuration not stated),-5.91,
O=[N+]([O-])c1ccc(O[C@@H]2O[C@H](CO)[C@@H](O)[C@H](O)[C@H]2F)c([N+](=O)[O-])c1,1.2,
COc1ccc(-n2nc(C(F)(F)F)cc2-c2ccc(Cl)cc2)cc1,5.15,
COc1ccc(CCN)cc1O,-0.29,
CP(=O)(O)CCCN,0.248,
CC(O)C(C)OC(=O)[C@@H]1C[C@@H]2c3cccc4c3c(cn4C(C)C)C[C@H]2N(C)C1 (some centres not stated),0.818,
CN1CCN(c2ccc3ccccc3n2)CC1,-11.6,
N[C@@H](Cn1cc(I)c(=O)[nH]c1=O)C(=O)O,4.99,
N[C@H](CCCCCP(=O)(O)O)C(=O)O,1.2,
CC(=O)OCC1=C(C(=O)[O-])N2C(=O)[C@@H](NC(=O)CCC[C@@H](N)C(=O)[O-])[C@H]2SC1.[Zn+2],-6.87,
CN1CCc2cc(O)cc3c2C1Cc1ccc(O)c(O)c1-3 (configuration not stated),9.49,
COc1cc([C@@H]2c3cc4c(cc3[C@H](O)C3COC(=O)[C@@H]32)OCO4)cc(OC)c1OC (some centres not stated),,32.6 nM (active)
COc1ccc2[nH]cc(CCN(C)C)c2c1,9.66,
C=CCN1CCC2(C)c3cc(O)ccc3CC1C2C (configuration not stated),-14.4,
N#CC(C#N)=Cc1ccc([N+](=O)[O-])c(O)c1,-0.819,
